Each structure is given as a SMILES string.

Test [1] in a line: NFkB reporter suppression in cystic fibrosis bronchial cells – cell-based, uHTS hits, panel, cytotoxicity readout, dose response (AID 624344). Particulars: CF bronchial epithelial cells, PAF-induced NFkB reporter inhibition, with PAF, run 1; at 79 µM (top of the series) unless noted.
Assay in test [2]: as above
The conditions noted are these: CF bronchial epithelial cells, PAF-induced NFkB reporter inhibition, with PAF, run 2; at 79 µM (top of the series) unless noted.

What is called inhibition is the relative decrease from the control value, in per cent. For the molecule `Cc1ccc(Nc2nc3nonc3[nH]c2=O)cc1Cl`, the inhibition in test [1] was 118%; in test [2], 104%.
On to `COc1ccc(S(=O)(=O)N2c3cc(C)ccc3OCC2C(C)(C)C)cc1` (stereo not drawn), for which the inhibition in test [1] worked out at 103%; in test [2], 81.9%.
The matching figures for `CC1Cc2ccccc2N1c1ncnc2nc[nH]c12` (stereo not drawn): 114% and 106%.
Take `CCOC(=O)c1ccc(-n2[nH]c(-c3ccccc3)cc2=O)cc1`: the inhibition in test [1] was determined as 113%; in test [2], 93.3%.
The matching figures for `O=C(NNC(=S)Nc1cccc(C(F)(F)F)c1)c1cccc(Cl)c1`: 115% and 93.8%.
The matching figures for `Oc1ccc(Cl)cc1Cc1cc(Cl)ccc1O`: 103% and 107%.
Taken in the same sequence, the figures for `Cc1ccc(NC(=O)CSc2ncnc3ccccc23)cc1S(=O)(=O)N1CCOCC1` were 110% and 98.4%.
As to `O=C(NCCN1CCN(c2ccccc2)CC1)c1cccc(Br)c1`, the values for the inhibition in test [1] and in test [2] were 113% and 73.9%, respectively.
Take `O=C(c1cc([N+](=O)[O-])ccc1N1CCOCC1)N1CCN(c2ccccc2)CC1`: the figures for the inhibition in test [1] and in test [2] were 116% and 79.6%, respectively.
As to `Nc1ncc([N+](=O)[O-])c(N2CCCCCC2)n1`, the inhibition in test [1] is 115%; in test [2], 104%.
The matching figures for `Cc1csc(CNc2ncnc3ccc(-c4ccoc4)cc23)c1`: 111% and 99.4%.
The matching figures for `CC1CCN(CC(CS(=O)(=O)c2ccc([N+](=O)[O-])cc2)N2CCC(C)CC2)CC1` (stereo not drawn): 101% and 104%.
Taken in the same sequence, the figures for `CN(c1cccc(Cl)c1)S(=O)(=O)c1cccc(C(=O)Nc2nc3ccccc3[nH]2)c1` were 102% and 99.5%.
With `CCOc1ccc(CCN2C(=S)N([C@@H](CC(C)C)CN3CCCC3CN3C(=S)NC[C@@H]3CC(C)C)C[C@@H]2Cc2ccc(O)cc2)cc1` (stereo partly drawn), the inhibition in test [1] stood at 76.2%; in test [2], 93.9%.
Turning to `COc1cccc(Nc2ncnc3ccc(Br)cc23)c1`, the inhibition in test [1] came to 119%; in test [2], 105%.
With `c1ccc2c(-c3cncc4ccccc34)cncc2c1`, the results for the inhibition in test [1] and in test [2] were 110% and 99.8%, respectively.
The matching figures for `COc1ccc2cc3c(N)nn(C(=O)Cc4ccccc4OC)c3nc2c1`: 106% and 100%.
The matching figures for `O=C(Nc1nnc(C(F)(F)F)s1)c1ccc(Br)s1`: 114% and 74.5%.
Turning to `Cn1c(Sc2ccc(Cl)cc2)c(C=O)c2ccccc21`, the values for the inhibition in test [1] and in test [2] were 119% and 107%, respectively.
As for `COc1ccccc1NC(=O)c1cc2c(CO)cnc(C)c2oc1=Nc1ccc(OC)c(OC)c1`, the results for the inhibition in test [1] and in test [2] were 73.4% and 93.8%, respectively.
Taken in the same sequence, the figures for `COc1ccc(-c2cc(=O)oc3cc(OC(=O)C4CCCCC4)c(Cl)cc23)cc1` were 117% and 102%.
Turning to `NS(=O)(=O)c1ccc(CCNc2nn3c(-c4cccc(OC(F)(F)F)c4)cnc3s2)cc1`, the inhibition was 98.6% in test [1] and 102% in test [2].
The matching figures for `CCCc1cc(-c2[nH]ncc2-c2ccc3c(c2)OCCCO3)c(O)cc1O`: 108% and 102%.
With `COCCN1Cc2cccc(C(=O)Nc3cccc(-c4nc5ccccc5[nH]4)c3)c2C1=O`, the inhibition in test [1] turned out to be 95.8%; in test [2], 114%.
`O=C(Nc1ccc(N2CCN(C(=O)c3ccccc3F)CC2)cc1)c1cncc(Br)c1`: the inhibition in test [1] was 112%; in test [2], 99.6%.
Taken in the same sequence, the figures for `CC(C)CNC(=O)c1coc(=O)c(Br)c1` were 86% and 63.6%.
Taken in the same sequence, the figures for `O=[N+]([O-])c1cc([N+](=O)[O-])c2oc(-c3ccccc3)c(Br)c2c1O` were 112% and 107%.
With `Cc1ccc(NC(=O)Nc2cccc([N+](=O)[O-])c2)cc1F`, the inhibition in test [1] amounted to 102%; in test [2] it was 113%.
Taken in the same sequence, the figures for `C[C@@H]1CN([C@H](C)CO)C(=O)c2cc(NC(=O)Nc3ccc(C(F)(F)F)cc3)ccc2O[C@H]1CN(C)S(=O)(=O)c1cccs1` were 113% and 96.8%.
The matching figures for `NS(=O)(=O)c1ccc(CCNC(=O)c2ccc(C#CC3(O)CCCCC3)cc2)cc1`: 105% and 102%.
Taken in the same sequence, the figures for `CC(C)(C)C(=O)/C(=C/c1ccncc1)n1cncn1` were 98.3% and 102%.
Take `O=C(Nc1ccccc1)c1cc2ccccc2c(=O)s1`: the inhibition in test [1] stood at 50.8%; in test [2], 85.2%.
With `COc1ccc(COc2cc(-c3cccc(OC)c3)nc3ccc(NC(=O)c4cccnc4)cc23)cc1`, the inhibition in test [1] was 98.7%; in test [2], 95.2%.
With `COc1ccc(OC)c(-c2nnc3n2N=C(c2ccc(OC)c(OC4CCCC4)c2)CS3)c1`, the inhibition in test [1] was determined as 103%; in test [2], 110%.
Take `COc1cc(/C=C2\SC(=O)N(CCNC(=O)c3sc4cc(F)ccc4c3Cl)C2=O)cc(OC)c1OC`: the inhibition in test [1] is 27.5%; in test [2], 30.8%.
Turning to `CC(C)C[C@@H]1NC(=O)[C@H](Cc2ccccc2)N(C)C(=O)[C@H](C)NC(=O)c2ccccc2NC(=O)[C@H](Cc2ccc(O)cc2)N(C)C1=O`, the values for the inhibition in test [1] and in test [2] were 102% and 103%, respectively.
As to `O=S(=O)(c1cccc2cnccc12)N1CCCNCC1`, the figures for the inhibition in test [1] and in test [2] were 116% and 105%, respectively.
In the case of `O=[N+]([O-])c1ccc(Oc2ccc(F)cc2)c2ccncc12`, the values for the inhibition in test [1] and in test [2] were 99.2% and 97.3%, respectively.
Taken in the same sequence, the figures for `Cc1nn(-c2ccccc2)c(N2CCCC2)c1/C=N/NC(=O)c1cc(-c2ccccc2)nc2ccccc12` were 104% and 80%.
Taken in the same sequence, the figures for `C=C(c1ccc2nc(NC(=O)OC)[nH]c2c1)c1cccs1` were 101% and 110%.
The matching figures for `CC1=C(/C=C/C(C)=C/C=C/C(C)=C\C(=O)O)C(C)(C)CCC1`: 100% and 71.7%.
With `Clc1ccccc1C1=Nn2c(nnc2-c2ccncc2)SC1`, the inhibition in test [1] worked out at 109%; in test [2], 100%.
Taken in the same sequence, the figures for `O=C(c1[nH]c(C(F)(F)F)nc1-c1ccccc1)N1CCN(c2c(Cl)cncc2Cl)CC1` were 103% and 96.2%.
`CC(=O)c1cccc(NC(=O)COC(=O)c2ccc(S(C)(=O)=O)c([N+](=O)[O-])c2)c1`: the inhibition in test [1] was 92.5%; in test [2], 93.4%.

The values are drawn from PubChem BioAssay.
